# Values joined by “and” are separate entries in the source; they are usually repeats but may differ in a detail not shown here. Identical values can stand only once. Results filed as inconclusive are left out. A call without a number means that no potency is given here. More than one record can exist for a structure, and the calls need not agree. Active and inactive are the calls of the source. Unless noted, calls follow the shape of the dose curve; as a rule, active = well fitted curve in the direction sought with a large enough effect; inconclusive = small, poorly fitted or top-dose-only effect, or another doubt; inactive = no such curve, though single readings can be large; an effect the other way counts as inactive or inconclusive.
# Tests used:
# [1] = Viability counterscreen for antagonist of constitutive androstane receptor (CAR) against the NCATS DSHEA and TCM libraries (AID 1794837);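 also: compound exposure lasted 24 h before viability reading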
# How it was run: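 Fluorescence from CellTiter-Fluor reports live-cell protease activity in HepG2-CYP2B6-hCAR cells treated for 24 h with substances alongside 48 uM CITCO.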
# [2] = Viability counterscreen for agonist of constitutive androstane receptor (CAR) against the NCATS DSHEA and TCM libraries (AID 1794838);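 also: cells exposed to compound for 24 h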
# How it was run: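 In agonist mode, PK11195 is added at 0.75 uM final to HepG2-CYP2B6-hCAR cells dosed with test substances. Cultures incubate 24 h at 37C before a protease-based fluorogenic viability readout.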
# [3] = molecular target: Nuclear receptor subfamily 1 group I member 3 (Homo sapiens) (UniProt Q14994); assay: Primary qHTS for agonist of constitutive androstane receptor (CAR) against the NCATS DSHEA and TCM libraries (AID 1794839);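 also: HepG2 cells expressing human CAR with a CYP2B6 reporter plus PK11195 antagonist; luciferase reporter luminescence read with ONE-Glo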
# How it was run: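 Cells stably carrying hCAR and a CYP2B6 reporter (HepG2 background) are seeded and allowed 5 h to adhere. Substances at multiple concentrations are added alongside 0.75 µM PK11195, and luciferase signal is measured after 24 h.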
# [4] = HepG2 viability counterscreen (readout 2: ATP content) against the NCATS DSHEA and TCM libraries (AID 1794840);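 also: HepG2 cells exposed to substances for about 24 h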
# How it was run: (§1)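 Cytotoxicity was assessed in HepG2 cells plated at 1,000 cells/well and exposed for about 24 hours to a concentration series. Protease activity and ATP content were measured sequentially in each well.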
# [5] = HepG2 viability counterscreen (readout 1: protease activity) against the NCATS DSHEA and TCM libraries (AID 1794841);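 also: cells exposed to compounds for about 24 h before the protease read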
# How it was run: as §1
# [6] = molecular target: Glutathione peroxidase 1 (Homo sapiens) (UniProt P07203); assay: Primary qHTS Assay for Inhibitors of Recombinant Selenoprotein Glutathione Peroxidase 1 (GPX1) (AID 1845191); also: nearly all actives have a fitted effect of over 65% in size; also: potency is read from the fitted curve at half-maximal effect
# How it was run: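 GR-coupled readout: NADPH consumption tracked by fluorescence, ex 340/em 450 nm, at t=0 and after 15 min at RT. Final mix 10 nM GPX1, 1 mM GSH, 0.5 mM CHP, 0.5 mM NADPH, 100 nM GR, 0.01% BSA, following 30 min enzyme–compound preincubation.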
# [7] = molecular target: Luciferin 4-monooxygenase (Photinus pyralis) (UniProt P08659); assay: Primary firefly luciferase (FLuc) qHTS assay for identification of artifact compounds. (AID 1845220); also: nearly all actives have a fitted effect of over 60% in size
# How it was run: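 D-luciferin and ATP (10 uM each, final) in Tris acetate buffer pH 7.6 were incubated with compounds for 15 min at room temperature. The reaction was started with 10 nM Photinus pyralis luciferase and luminescence read after 5 min. Percent inhibition was fitted to a 4-parameter Hill equation.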
# [8] = Primary fluorescence-based thiol-reactive (MSTI) qHTS assay for identification of artifact compounds. (AID 1845221); also: nearly all actives have a fitted effect of over 65% in size; also: potency is read from the fitted curve at half-maximal effect
# How it was run: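 First, 4 uM MSTI in 2% DMSO/PBS pH 7.4 was dispensed; next, compounds were added; then plates sat 1 h at room temperature without light. Finally, emission at 598 nm was recorded.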
# [9] = system: Nanoluciferase (engineered Oplophorus gracilirostris luciferase); assay: Primary Nanoluciferase (NLuc) qHTS assay for identification of artifact compounds. (AID 1845222)
# How it was run: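 Diluted conditioned medium from NLuc-expressing S16 cells treated with compounds for 15 min at room temperature, then Nano-Glo substrate added; luminescence read after 5 min. Percent inhibition versus no-enzyme and DMSO controls fitted to 4-parameter Hill equation.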
# [10] = molecular target: Catechol O-methyltransferase (Homo sapiens) (UniProt P21964); assay: Confirmatory Screen for Target Class Profiling of Small Molecule Inhibitors of Methyltransferases (AID 1745852; calls by dose curve; also: potency is read from the fitted curve at half-maximal effect); conditions: MTase-Glo luminescence, SAH detection, recombinant enzyme; measured here: COMT max response; stronger effect = lower value
# [11] = molecular target: Guanidinoacetate N-methyltransferase (Homo sapiens) (UniProt Q14353); assay: as above; conditions: activity change, negative = inhibition: at 57.3 µM (top of the series) unless noted
# [12] = molecular target: Nicotinamide N-methyltransferase (Homo sapiens) (UniProt P40261); assay: as above; conditions: MTase-Glo luminescence, SAH detection, recombinant enzyme; measured here: NNMT max response; stronger effect = lower value
# [13] = molecular target: Phenylethanolamine N-methyltransferase (Homo sapiens) (UniProt P11086); assay: as above; conditions: MTase-Glo luminescence, SAH detection, recombinant enzyme; measured here: PNMT max response; stronger effect = lower value
# [14] = molecular target: Phospholipid hydroperoxide glutathione peroxidase GPX4 (Homo sapiens) (UniProt P36969); assay: Primary qHTS Assay for Inhibitors of Recombinant Selenoprotein Glutathione Peroxidase 4 (GPX4) (AID 1845192); also: nearly all actives have a fitted effect of over 65% in size; also: potency is read from the fitted curve at half-maximal effect
# How it was run: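 Steps: GPX4 plus compound, 30 min RT; add GR/GSH/NADPH master mix; start with cumene hydroperoxide; read 340/450 nm fluorescence at 0 and 15 min. Finals were 200 nM GPX4, 1 mM GSH, 0.5 mM CHP, 0.5 mM NADPH, 100 nM GR.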
# [15] = NCATS anti-infectives library activity on HEK293 viability as a counter-qHTS vs the C. elegans viability qHTS (AID 1745854)
# How it was run: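 CellTiter-Glo luminescence, read on a CCD imager, scored viability of HEK293 cells after 24 hr compound exposure at 37C. Library tested in several concentrations, 1:5 steps, up to 41.7 uM; digitonin served as control.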
# [16] = NCATS anti-infectives library activity on the primary C. elegans qHTS viability assay (AID 1745855; calls by dose curve); conditions: C. elegans worm area imaging, day 7; at 41.8 µM (top of the series)
# How it was run: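 Titration-based screen in worms: eggs hatched overnight in M9, L1 larvae fed TOP10 capsules in S medium with compound, incubated 21 °C for 7 days; fluorescent objects gated by size and intensity at days 0, 3 and 7.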
# Chain of Phospholipid hydroperoxide glutathione peroxidase GPX4 (Homo sapiens) (P36969 whole entry, looked up): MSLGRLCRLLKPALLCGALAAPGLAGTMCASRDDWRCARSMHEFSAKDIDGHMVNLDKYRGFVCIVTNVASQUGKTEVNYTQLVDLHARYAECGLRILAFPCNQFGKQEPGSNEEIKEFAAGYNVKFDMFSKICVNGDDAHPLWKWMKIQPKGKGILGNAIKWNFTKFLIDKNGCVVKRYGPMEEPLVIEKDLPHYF
# Chain of Glutathione peroxidase 1 (Homo sapiens) (P07203 whole entry, looked up): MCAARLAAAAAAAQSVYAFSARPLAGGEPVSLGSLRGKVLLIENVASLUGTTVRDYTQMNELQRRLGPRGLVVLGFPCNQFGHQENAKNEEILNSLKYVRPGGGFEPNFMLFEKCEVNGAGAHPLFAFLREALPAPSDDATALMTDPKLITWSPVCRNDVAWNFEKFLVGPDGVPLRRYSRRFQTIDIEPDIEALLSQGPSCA
# Chain of Phenylethanolamine N-methyltransferase (Homo sapiens) (P11086 whole entry, looked up): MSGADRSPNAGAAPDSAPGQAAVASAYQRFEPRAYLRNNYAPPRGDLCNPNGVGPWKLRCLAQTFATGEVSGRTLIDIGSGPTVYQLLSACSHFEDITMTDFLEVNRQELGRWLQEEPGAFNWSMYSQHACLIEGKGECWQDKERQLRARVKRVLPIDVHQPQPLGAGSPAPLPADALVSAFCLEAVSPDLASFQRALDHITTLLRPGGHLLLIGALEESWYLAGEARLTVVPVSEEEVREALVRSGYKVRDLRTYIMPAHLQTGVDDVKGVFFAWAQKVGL
# Chain of Catechol O-methyltransferase (Homo sapiens) (P21964 whole entry, looked up): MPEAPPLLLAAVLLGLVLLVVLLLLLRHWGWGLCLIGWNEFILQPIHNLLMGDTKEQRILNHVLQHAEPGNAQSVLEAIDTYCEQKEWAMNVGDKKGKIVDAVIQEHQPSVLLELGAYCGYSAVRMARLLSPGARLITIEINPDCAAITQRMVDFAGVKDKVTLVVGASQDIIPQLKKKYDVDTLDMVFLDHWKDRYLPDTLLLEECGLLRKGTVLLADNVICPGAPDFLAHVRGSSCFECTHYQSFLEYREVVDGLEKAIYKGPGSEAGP
# Chain of Nicotinamide N-methyltransferase (Homo sapiens) (P40261 whole entry, looked up): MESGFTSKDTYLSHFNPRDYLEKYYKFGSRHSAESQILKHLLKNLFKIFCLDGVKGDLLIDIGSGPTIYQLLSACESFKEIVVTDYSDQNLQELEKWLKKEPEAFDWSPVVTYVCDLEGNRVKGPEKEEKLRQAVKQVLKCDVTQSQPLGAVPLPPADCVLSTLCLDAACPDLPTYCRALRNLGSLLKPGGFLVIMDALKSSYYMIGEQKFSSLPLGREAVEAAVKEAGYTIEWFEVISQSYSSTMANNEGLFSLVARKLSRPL
# Chain of Nuclear receptor subfamily 1 group I member 3 (Homo sapiens) (Q14994 whole entry, looked up): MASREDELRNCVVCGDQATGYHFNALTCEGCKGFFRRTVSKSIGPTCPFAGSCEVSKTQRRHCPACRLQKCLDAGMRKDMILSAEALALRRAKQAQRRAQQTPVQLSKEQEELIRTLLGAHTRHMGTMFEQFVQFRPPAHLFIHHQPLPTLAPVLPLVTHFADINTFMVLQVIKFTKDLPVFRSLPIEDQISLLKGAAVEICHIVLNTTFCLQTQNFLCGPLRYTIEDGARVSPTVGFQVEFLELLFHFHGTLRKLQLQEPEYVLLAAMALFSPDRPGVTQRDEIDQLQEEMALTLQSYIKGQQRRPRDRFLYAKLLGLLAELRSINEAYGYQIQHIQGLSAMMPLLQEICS
structure (smiles),measurement,setting,value
C[C@H]1[C@H](C)CC[C@]2(C(=O)O)CC[C@]3(C)C(=CC[C@@H]4[C@@]5(C)C[C@@H](O)[C@H](O)[C@@](C)(CO)[C@@H]5CC[C@]43C)[C@H]12,outcome,[1],inactive
same,outcome,[2],inactive
same,outcome,[3],inactive
same,outcome,[4],inactive
same,outcome,[5],inactive
same,Potency,[6],inactive
same,Potency,[7],inactive
same,Potency,[8],inactive
same,Potency,[9],inactive
Cc1ccc2c(c1)C=Cc1cc(C)ccc1C2c1cn(Cc2ccc(C(=O)Nc3nn[nH]n3)o2)c(=O)[nH]c1=S,activity,[10],-11%
same,"activity change, negative = inhibition",[11],-0.0663%
same,activity,[12],-18.9%
same,activity,[13],-2.77%
same,Potency,[14],inactive
same,Potency,[7],inactive
same,Potency,[8],inactive
same,Potency,[9],inactive
O=C(O)C[C@H](O)C[C@H](O)/C=C/c1c(C2CC2)nc2ccccc2c1-c1ccc(F)cc1,outcome,[15],inactive
same,Potency,[6],inactive
same,Potency,[14],inactive and 22.4 µM (active)
same,Potency,[8],inactive
same,Potency,[9],inactive
N[C@H]1C[C@H]1c1ccc(-c2cccc(O)c2)cc1,outcome,[15],inactive
same,outcome,[16],inactive
same,Potency,[6],inactive
same,Potency,[14],inactive
same,Potency,[7],inactive
same,Potency,[8],inactive
same,Potency,[9],inactive
CC1=C(/C=C/C(C)=C/C=C/C(C)=C/CO)C(C)(C)CCC1,outcome,[1],inactive
same,outcome,[2],inactive
same,outcome,[4],inactive
same,outcome,[5],inactive
same,Potency,[6],inactive
same,Potency,[14],17.8 µM (active)
Cc1c(-c2ccnn2C)cc(C(=O)NCc2ccc(S(C)(=O)=O)cn2)c(=O)n1-c1cccc(C(F)(F)F)c1,outcome,[15],inactive
same,Potency,[6],inactive
same,Potency,[14],inactive and 12.8 µM (active)
same,Potency,[7],inactive
same,Potency,[8],inactive
same,Potency,[9],inactive
CCOC(=O)[C@H]1O[C@@H]1C(=O)N[C@@H](CC(C)C)C(=O)NCCC(C)C,outcome,[15],inactive
same,outcome,[16],inactive
same,Potency,[6],inactive
same,Potency,[14],inactive
same,Potency,[7],inactive
same,Potency,[8],inactive
same,Potency,[9],inactive
C=Cc1cc(O)cc2nc(-c3ccc(O)c(F)c3)oc12,activity,[10],-54.6%
same,Potency,[11],30.4 µM (active)
same,activity,[12],-36%
same,activity,[13],-50.4%
same,Potency,[9],inactive
CCOC(=O)O[C@]1(C(=O)COC(=O)CC)CC[C@H]2[C@@H]3CCC4=CC(=O)C=C[C@]4(C)[C@H]3[C@@H](O)C[C@@]21C,Potency,[6],inactive
CC(=O)OC(C)OC(=O)C(C)c1ccc(-c2ccccc2)c(F)c1 (stereo not given),Potency,[6],inactive
same,Potency,[14],inactive
OC[C@H]1O[C@@H](Oc2cc(O)cc(/C=C/c3ccc(O)cc3)c2)[C@H](O)[C@@H](O)[C@@H]1O,outcome,[15],inactive
same,Potency,[6],inactive
same,Potency,[14],inactive
same,Potency,[7],inactive
same,Potency,[9],inactive
CO[C@H](C(=O)[C@@H](O)[C@@H](C)O)C1Cc2cc3cc(O[C@H]4C[C@@H](O[C@H]5C[C@@H](O)[C@H](O)[C@@H](C)O5)[C@@H](O)[C@@H](C)O4)c(C)c(O)c3c(O)c2C(=O)[C@H]1O[C@H]1C[C@@H](O[C@H]2C[C@@H](O[C@H]3C[C@](C)(O)[C@H](O)[C@@H](C)O3)[C@H](O)[C@@H](C)O2)[C@H](O)[C@@H](C)O1 (stereo not given in full),Potency,[6],inactive
CC(C)C(=O)OCC(=O)[C@@]12O[C@H](C3CCCCC3)O[C@@H]1C[C@H]1[C@@H]3CCC4=CC(=O)C=C[C@]4(C)[C@H]3[C@@H](O)C[C@@]12C,Potency,[6],inactive
same,Potency,[14],inactive
Nc1ncnc2c1ncn2[C@@H]1O[C@H](COP(=O)(O)OP(=O)(O)OP(=O)(O)O)[C@@H](O)[C@H]1O,outcome,[6],inactive [at 0.4 µM]
same,"activity change, negative = inhibition",[14],0.0913% [at 0.409 µM] (inactive)
Cc1cc(C(=O)NNCc2ccccc2)no1,Potency,[6],inactive
same,Potency,[14],inactive
O=CCCCC=O,Potency,[6],inactive
same,Potency,[14],inactive
Cc1cc(/C=C/c2ccc3cc(N(C)C)ccc3[n+]2C)c(C)n1-c1ccccc1,Potency,[6],inactive
same,Potency,[14],14.1 µM (active)
CC1(C)C(=O)C(C)(C)c2cc(C(=O)Nc3ccc(C(=O)O)cc3)ccc21,Potency,[6],inactive
same,Potency,[14],inactive
same,Potency,[7],inactive
same,Potency,[8],inactive
CC/C=C/CC1=C(CCCCCCCC(=O)O)CCC1=O,Potency,[6],inactive
same,Potency,[14],inactive
same,Potency,[7],inactive
same,Potency,[8],inactive
CCOc1ccc2c(c1)C(C)=CC(C)(C)N2,Potency,[6],inactive
same,Potency,[14],31.6 µM (active)
CCc1cc2c(=O)c(-c3nc4ccccc4s3)coc2c(CN2CCCCC2)c1O,Potency,[6],11.1 µM (active)
same,Potency,[14],inactive
same,Potency,[7],inactive
same,Potency,[8],inactive
CC1=CCC2C(C)(CO)CCCC2(CO)C1CO (stereo not given),Potency,[6],inactive
same,Potency,[14],inactive
same,Potency,[7],inactive
same,Potency,[8],13.4 µM (active)
